The values below come from paper PMC7862700, “An all-to-all approach to the identification of sequence-specific readers for epigenetic DNA modifications on cytosine”.

Holding throughout (assay): DAPPL (digital affinity profiling via proximity ligation, sequencing); 10 mM Tris-HCl pH 7.5, 50 mM NaCl, 1 mM DTT, 4% glycerol, room temperature, 30 min; GST-TFs on glutathione beads, 16-mer random dsDNA library, 0.1% formaldehyde crosslink after washing; high values mean tight binding
In one test the target is T1, FLI1 (Homo sapiens, UniProt Q01543 1-452).
T1 sequence: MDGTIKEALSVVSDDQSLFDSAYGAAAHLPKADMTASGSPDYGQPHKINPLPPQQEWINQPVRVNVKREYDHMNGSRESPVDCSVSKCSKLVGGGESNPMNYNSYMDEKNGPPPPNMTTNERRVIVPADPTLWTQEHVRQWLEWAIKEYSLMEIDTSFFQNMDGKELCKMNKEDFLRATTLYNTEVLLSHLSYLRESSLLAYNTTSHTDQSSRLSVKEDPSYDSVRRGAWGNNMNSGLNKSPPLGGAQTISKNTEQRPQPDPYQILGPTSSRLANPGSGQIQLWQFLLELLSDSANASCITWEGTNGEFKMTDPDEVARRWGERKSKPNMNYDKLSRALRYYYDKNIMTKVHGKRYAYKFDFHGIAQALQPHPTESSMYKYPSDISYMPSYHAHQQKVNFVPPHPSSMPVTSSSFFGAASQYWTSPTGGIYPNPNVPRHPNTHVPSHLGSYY
Particulars: protein: recombinant; tags: N-terminal GST; dsDNA, one strand shown. The procedure, abridged: (§1)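 Pools were built from human transcription factors expressed in yeast as GST fusions, captured on glutathione beads and DNA-barcoded, along with a tag-only sample. Incubation with 200 nmole of a 16-mer random double-stranded DNA library lasted 30 min at room temperature in Tris/NaCl/DTT/glycerol buffer, and was followed by washing, 0.1% formaldehyde crosslinking, proximity ligation, PCR amplification and Illumina NextSeq500 sequencing. Binding signal is the quotient of each hexamer's read frequency for a factor and its frequency for the tag-only sample.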

Another test deals with T2, ELK1 (Homo sapiens, UniProt P19419 1-428).
T2 sequence: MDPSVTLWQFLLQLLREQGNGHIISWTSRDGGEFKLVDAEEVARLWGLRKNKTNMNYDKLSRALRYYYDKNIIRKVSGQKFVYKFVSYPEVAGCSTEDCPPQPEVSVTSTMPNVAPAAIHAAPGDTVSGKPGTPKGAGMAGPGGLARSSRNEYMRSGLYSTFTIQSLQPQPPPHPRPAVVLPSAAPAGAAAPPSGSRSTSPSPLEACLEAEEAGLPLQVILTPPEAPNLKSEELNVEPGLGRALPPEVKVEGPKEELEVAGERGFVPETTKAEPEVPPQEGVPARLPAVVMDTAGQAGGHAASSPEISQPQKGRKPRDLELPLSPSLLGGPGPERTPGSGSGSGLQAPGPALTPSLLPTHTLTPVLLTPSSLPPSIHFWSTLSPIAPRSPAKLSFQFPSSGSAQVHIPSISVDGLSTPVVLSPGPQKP
Particulars: protein: recombinant; tags: N-terminal GST; dsDNA, one strand shown. An outline of the steps: as §1

Another test has as its target T3, GABPA (Homo sapiens, UniProt Q06546 1-454).
T3 sequence: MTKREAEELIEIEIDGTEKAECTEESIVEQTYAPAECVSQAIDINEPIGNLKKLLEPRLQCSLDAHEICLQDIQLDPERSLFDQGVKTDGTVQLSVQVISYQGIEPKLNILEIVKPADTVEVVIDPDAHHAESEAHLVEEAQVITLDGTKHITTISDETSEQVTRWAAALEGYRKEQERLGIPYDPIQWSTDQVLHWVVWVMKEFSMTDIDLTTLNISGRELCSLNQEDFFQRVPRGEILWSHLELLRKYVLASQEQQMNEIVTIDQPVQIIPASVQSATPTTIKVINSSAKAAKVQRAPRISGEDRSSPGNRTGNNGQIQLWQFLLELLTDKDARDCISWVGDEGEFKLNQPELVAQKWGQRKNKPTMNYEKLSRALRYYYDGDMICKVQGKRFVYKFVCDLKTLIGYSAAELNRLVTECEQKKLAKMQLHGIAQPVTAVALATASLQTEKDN
As to conditions: protein: recombinant; tags: N-terminal GST; dsDNA, one strand shown. The procedure, abridged:
as §1

A further test deals with T4, ERG (Homo sapiens, UniProt P11308 1-479).
T4 sequence: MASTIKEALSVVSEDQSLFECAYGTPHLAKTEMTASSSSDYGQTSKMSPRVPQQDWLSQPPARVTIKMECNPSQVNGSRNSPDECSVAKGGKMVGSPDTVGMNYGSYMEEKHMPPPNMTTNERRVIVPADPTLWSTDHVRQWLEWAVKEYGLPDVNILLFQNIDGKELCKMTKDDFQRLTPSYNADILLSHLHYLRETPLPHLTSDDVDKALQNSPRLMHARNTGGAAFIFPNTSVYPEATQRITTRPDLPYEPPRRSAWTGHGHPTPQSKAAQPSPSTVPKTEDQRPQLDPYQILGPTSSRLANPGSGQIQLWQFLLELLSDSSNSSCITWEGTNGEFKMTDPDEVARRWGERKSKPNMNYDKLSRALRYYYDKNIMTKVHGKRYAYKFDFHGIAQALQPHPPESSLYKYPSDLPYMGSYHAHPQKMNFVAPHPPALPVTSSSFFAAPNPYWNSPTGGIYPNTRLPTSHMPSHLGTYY
Particulars: protein: recombinant; tags: N-terminal GST; dsDNA, one strand shown. The procedure, abridged:
as §1

A further test addresses ELF1 (Homo sapiens, UniProt P32519 1-619). As to conditions: protein: recombinant; tags: N-terminal GST; dsDNA, one strand shown. The procedure, abridged: as §1
In a further test the target is T5, EHF (Homo sapiens, UniProt Q9NZC4 1-300).
T5 sequence: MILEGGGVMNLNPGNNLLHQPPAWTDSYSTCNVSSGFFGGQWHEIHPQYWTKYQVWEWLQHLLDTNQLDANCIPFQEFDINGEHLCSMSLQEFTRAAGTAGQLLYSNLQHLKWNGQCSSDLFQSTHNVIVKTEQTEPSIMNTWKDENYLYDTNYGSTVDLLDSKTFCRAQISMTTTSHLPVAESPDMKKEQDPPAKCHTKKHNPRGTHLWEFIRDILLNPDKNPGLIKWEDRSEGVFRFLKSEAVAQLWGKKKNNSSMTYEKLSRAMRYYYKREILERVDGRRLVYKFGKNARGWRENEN
Particulars: protein: recombinant; tags: N-terminal GST; dsDNA, one strand shown. The procedure, abridged: as §1

The target in a further test is SPI1 (Homo sapiens, UniProt P17947 1-270). Particulars: protein: recombinant; tags: N-terminal GST; dsDNA, one strand shown. An outline of the steps:
as §1

A further test concerns the target SPIB (Homo sapiens, UniProt Q01892 1-262). As to conditions: protein: recombinant; tags: N-terminal GST; dsDNA, one strand shown. An outline of the steps:
as §1

The next test deals with T6, ELK3 (Homo sapiens, UniProt P41970 1-407).
T6 sequence: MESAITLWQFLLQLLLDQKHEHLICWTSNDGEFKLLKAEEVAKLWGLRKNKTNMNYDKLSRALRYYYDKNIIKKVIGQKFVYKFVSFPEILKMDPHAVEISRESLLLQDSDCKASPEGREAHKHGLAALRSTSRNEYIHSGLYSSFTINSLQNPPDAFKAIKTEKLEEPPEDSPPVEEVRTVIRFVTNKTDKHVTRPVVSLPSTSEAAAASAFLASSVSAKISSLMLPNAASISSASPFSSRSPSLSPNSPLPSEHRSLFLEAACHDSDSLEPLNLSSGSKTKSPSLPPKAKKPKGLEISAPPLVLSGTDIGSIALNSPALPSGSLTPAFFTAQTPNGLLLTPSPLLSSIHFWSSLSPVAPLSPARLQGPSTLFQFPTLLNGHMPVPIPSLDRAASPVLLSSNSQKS
Particulars: protein: recombinant; tags: N-terminal GST; dsDNA, one strand shown. The procedure, abridged:
as §1

In another test the target is T7, FEV (Homo sapiens, UniProt Q99581 1-238).
T7 sequence: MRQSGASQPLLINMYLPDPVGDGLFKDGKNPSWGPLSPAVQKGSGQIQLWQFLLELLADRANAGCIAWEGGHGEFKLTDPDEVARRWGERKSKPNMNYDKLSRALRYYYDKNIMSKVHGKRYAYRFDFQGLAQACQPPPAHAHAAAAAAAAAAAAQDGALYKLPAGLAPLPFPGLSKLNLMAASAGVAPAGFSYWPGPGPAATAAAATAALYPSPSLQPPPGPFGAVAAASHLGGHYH
Particulars: protein: recombinant; tags: N-terminal GST; dsDNA, one strand shown. An outline of the steps:
as §1

For a further test, the target named is ETV5 (Homo sapiens, UniProt P41161 1-510). As to conditions: protein: recombinant; tags: N-terminal GST; dsDNA, one strand shown. An outline of the steps: as §1
A further test deals with HSF1 (Homo sapiens, UniProt Q00613 1-529). As to conditions: protein: recombinant; tags: N-terminal GST; chain copies: 3; dsDNA, one strand shown. The procedure, abridged: as §1
For another test, the target named is T8, SPIC (Homo sapiens, UniProt Q8N5J4 1-248).
T8 sequence: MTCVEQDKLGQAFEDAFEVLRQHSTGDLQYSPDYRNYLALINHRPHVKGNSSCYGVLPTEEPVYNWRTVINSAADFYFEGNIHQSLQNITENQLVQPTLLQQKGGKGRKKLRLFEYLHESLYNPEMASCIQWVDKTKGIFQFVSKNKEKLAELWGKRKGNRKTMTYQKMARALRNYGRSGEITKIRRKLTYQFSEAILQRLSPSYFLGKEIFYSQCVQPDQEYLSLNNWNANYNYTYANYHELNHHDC
As to conditions: protein: recombinant; tags: N-terminal GST; dsDNA, one strand shown. The procedure, abridged: as §1

The target of another test is ELF4 (Homo sapiens, UniProt Q99607 1-663). Particulars: protein: recombinant; tags: N-terminal GST; dsDNA, one strand shown. An outline of the steps: as §1
For a further test, the target named is T9, ELK4 (Homo sapiens, UniProt P28324-2 1-405).
T9 sequence: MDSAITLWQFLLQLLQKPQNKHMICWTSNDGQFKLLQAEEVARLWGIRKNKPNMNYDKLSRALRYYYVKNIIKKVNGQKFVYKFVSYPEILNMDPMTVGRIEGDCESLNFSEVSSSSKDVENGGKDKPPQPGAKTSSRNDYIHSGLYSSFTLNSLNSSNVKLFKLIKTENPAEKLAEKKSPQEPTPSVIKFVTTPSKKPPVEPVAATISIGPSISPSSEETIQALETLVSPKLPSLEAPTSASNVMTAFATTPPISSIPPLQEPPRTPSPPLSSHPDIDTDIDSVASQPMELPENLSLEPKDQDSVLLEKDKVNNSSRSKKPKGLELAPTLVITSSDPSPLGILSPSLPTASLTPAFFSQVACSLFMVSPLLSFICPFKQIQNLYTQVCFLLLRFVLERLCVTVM
As to conditions: protein: recombinant; tags: N-terminal GST; dsDNA, one strand shown. An outline of the steps: as §1

Another test concerns the target T10, ETV2 (Homo sapiens, UniProt O00321 1-342).
T10 sequence: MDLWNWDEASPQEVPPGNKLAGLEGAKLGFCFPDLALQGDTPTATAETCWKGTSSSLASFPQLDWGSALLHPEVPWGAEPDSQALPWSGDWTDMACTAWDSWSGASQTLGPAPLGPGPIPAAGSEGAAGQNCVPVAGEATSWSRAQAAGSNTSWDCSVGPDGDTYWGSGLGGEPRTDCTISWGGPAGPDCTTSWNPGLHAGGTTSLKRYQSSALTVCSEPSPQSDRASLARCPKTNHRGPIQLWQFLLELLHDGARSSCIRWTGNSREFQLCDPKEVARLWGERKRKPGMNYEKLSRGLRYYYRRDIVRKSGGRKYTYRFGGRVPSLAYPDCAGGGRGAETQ
As to conditions: protein: recombinant; tags: N-terminal GST; dsDNA, one strand shown. An outline of the steps:
as §1

The target in a further test is T11, ELF3 (Homo sapiens, UniProt P78545 1-371).
T11 sequence: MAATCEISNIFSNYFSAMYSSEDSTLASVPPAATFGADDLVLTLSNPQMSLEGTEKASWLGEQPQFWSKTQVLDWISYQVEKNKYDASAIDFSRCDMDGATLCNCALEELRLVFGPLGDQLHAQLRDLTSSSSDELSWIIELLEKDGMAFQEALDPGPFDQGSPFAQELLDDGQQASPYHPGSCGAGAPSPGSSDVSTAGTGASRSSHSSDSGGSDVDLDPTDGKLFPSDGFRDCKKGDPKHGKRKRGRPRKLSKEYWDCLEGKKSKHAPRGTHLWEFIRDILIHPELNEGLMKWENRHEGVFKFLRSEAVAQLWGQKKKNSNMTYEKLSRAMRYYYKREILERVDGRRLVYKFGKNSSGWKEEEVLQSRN
Particulars: protein: recombinant; tags: N-terminal GST; dsDNA, one strand shown. The procedure, abridged: as §1

Another test addresses CRX (Homo sapiens, UniProt O43186 1-299). Particulars: protein: recombinant; tags: N-terminal GST; dsDNA, one strand shown. An outline of the steps:
as §1

The target of a further test is ETV1 (Homo sapiens, UniProt P50549 1-477). As to conditions: protein: recombinant; tags: N-terminal GST; dsDNA, one strand shown. An outline of the steps:
as §1

Chain of ETV5 (P41161 whole entry): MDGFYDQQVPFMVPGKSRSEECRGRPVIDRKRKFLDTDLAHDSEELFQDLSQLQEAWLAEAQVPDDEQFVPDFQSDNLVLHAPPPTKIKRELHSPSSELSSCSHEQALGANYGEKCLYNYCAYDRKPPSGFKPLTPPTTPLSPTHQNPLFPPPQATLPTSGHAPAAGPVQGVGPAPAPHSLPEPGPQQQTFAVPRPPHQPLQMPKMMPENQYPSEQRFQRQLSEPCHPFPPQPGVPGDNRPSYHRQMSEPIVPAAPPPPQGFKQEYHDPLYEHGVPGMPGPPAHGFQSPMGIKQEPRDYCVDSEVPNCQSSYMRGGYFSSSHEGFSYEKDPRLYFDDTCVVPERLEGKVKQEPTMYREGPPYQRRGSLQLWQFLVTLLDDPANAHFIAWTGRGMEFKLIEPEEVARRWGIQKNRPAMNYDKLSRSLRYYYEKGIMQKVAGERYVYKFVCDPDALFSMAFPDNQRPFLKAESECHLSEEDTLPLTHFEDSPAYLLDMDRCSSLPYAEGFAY
Chain of CRX (O43186 whole entry): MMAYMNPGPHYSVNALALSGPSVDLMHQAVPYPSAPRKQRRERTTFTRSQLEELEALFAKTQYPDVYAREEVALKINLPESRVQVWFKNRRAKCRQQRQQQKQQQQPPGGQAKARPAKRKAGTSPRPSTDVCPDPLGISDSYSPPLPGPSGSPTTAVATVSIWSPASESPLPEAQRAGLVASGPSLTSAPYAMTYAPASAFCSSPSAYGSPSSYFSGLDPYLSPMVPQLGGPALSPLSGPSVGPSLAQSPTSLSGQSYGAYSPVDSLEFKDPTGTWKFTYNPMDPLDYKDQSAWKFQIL
Chain of ELF4 (Q99607 whole entry): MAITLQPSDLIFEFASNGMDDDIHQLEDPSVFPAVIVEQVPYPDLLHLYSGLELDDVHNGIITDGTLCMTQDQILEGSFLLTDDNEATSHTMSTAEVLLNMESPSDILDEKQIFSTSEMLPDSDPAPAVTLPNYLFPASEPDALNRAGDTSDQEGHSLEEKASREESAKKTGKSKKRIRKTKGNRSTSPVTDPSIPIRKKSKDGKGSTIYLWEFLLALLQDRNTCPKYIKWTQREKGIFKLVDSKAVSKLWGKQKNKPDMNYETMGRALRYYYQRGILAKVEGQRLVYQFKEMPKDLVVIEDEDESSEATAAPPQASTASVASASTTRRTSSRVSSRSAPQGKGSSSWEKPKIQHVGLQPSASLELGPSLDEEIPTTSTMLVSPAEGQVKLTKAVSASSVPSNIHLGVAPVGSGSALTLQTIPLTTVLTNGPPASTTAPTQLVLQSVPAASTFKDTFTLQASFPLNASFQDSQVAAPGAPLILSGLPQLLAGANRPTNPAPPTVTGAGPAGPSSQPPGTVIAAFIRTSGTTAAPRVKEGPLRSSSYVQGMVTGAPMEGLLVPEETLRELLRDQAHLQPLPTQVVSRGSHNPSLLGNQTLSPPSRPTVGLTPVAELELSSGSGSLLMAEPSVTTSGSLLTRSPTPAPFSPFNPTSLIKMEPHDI
Chain of ELF1 (P32519 whole entry): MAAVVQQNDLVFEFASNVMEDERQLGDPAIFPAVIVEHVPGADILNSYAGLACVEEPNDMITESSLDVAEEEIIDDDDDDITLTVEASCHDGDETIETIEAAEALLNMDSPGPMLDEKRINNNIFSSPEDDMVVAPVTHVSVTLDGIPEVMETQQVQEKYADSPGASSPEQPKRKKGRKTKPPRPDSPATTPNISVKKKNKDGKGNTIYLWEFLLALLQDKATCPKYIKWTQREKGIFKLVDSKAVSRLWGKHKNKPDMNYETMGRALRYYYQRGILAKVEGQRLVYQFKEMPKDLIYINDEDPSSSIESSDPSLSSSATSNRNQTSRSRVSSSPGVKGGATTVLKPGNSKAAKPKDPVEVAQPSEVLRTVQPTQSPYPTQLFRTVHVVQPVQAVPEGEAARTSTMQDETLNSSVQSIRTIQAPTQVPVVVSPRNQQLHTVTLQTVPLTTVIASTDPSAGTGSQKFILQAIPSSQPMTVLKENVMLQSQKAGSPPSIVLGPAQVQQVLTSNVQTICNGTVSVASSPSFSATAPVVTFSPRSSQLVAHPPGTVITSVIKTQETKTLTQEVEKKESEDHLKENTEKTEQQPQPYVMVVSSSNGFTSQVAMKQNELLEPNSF
Chain of SPIB (Q01892 whole entry): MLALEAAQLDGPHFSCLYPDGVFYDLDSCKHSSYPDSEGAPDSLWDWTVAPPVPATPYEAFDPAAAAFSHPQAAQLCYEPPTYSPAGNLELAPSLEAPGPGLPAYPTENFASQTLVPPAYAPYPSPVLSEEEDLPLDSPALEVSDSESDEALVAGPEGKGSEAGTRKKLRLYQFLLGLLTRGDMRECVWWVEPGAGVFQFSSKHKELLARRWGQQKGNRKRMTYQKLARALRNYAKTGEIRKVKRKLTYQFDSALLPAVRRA
Chain of HSF1 (Q00613 whole entry): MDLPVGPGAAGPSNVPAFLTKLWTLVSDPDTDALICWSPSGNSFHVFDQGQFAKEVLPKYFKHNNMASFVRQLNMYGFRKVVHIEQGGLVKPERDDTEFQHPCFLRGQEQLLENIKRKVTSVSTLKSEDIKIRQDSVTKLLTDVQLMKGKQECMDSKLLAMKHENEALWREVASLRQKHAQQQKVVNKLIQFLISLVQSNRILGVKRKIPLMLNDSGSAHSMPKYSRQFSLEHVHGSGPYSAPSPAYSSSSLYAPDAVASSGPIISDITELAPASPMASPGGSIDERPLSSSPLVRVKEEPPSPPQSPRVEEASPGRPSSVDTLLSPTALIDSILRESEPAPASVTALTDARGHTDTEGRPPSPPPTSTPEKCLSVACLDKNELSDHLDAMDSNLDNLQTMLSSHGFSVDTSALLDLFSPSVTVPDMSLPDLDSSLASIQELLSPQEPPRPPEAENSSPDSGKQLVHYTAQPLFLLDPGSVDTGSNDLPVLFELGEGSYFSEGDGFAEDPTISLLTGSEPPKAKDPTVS
Chain of ETV1 (P50549 whole entry): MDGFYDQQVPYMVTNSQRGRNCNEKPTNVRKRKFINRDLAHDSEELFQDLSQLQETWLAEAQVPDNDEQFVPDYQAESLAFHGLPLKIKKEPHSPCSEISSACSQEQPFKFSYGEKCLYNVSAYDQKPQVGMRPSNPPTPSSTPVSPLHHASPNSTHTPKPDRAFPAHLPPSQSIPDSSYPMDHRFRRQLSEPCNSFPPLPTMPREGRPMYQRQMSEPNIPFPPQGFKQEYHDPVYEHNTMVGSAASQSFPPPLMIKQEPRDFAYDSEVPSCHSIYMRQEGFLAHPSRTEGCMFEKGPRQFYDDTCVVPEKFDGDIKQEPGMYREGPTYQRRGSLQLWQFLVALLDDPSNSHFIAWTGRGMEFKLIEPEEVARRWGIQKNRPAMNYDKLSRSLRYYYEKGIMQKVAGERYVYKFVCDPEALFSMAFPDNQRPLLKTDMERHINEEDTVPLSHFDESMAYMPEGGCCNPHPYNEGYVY

Turning to TGACTC, the binding signal in the test with FLI1 is 1.49 fold enrichment (6-mer frequency, TF over GST control); with ELK1 it was 1.39 fold enrichment (6-mer frequency, TF over GST control); in the test with GABPA it was 1.4 fold enrichment (6-mer frequency, TF over GST control); with ERG, 1.39 fold enrichment (6-mer frequency, TF over GST control); with ELF1, 1.36 fold enrichment (6-mer frequency, TF over GST control); in the test with EHF, 1.27 fold enrichment (6-mer frequency, TF over GST control). For the same sequence, the binding signal with SPI1 was 1.27 fold enrichment (6-mer frequency, TF over GST control); in the test with SPIB, 1.42 fold enrichment (6-mer frequency, TF over GST control); with ELK3, 1.41 fold enrichment (6-mer frequency, TF over GST control); with FEV it was 1.36 fold enrichment (6-mer frequency, TF over GST control); with ETV5, 1.24 fold enrichment (6-mer frequency, TF over GST control); in the test with HSF1, 1.1 fold enrichment (6-mer frequency, TF over GST control). Moreover, the binding signal with SPIC is 1.48 fold enrichment (6-mer frequency, TF over GST control); with ELF4 it was 1.35 fold enrichment (6-mer frequency, TF over GST control); in the test with ELK4, 1.31 fold enrichment (6-mer frequency, TF over GST control); in the test with ETV2 it was 1.31 fold enrichment (6-mer frequency, TF over GST control); in the test with ELF3, 1.36 fold enrichment (6-mer frequency, TF over GST control); in the test with CRX, 1.07 fold enrichment (6-mer frequency, TF over GST control). Also, the binding signal in the test with ETV1 was 1.33 fold enrichment (6-mer frequency, TF over GST control).
